Assay results reported in PubChem BioAssay AID1159580 (chemical genetic matrix, 2015).
Screen size: about 5,500 compounds; about 2,000 (36%) were called active. Roughly 18% stayed inconclusive and do not appear here. Cut-off read from the data, not from the text of the source: active = normalized growth mostly below about 0.91 (no sharp cut-off); inconclusive = no clear call, values can overlap the other calls; inactive = mostly above about 0.92. The list shows a part of the results.

Experiment: chemical genetic growth profiling, strain panel (AID 1159580);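 note: tested at 20 µM; growth read once vehicle control cultures reached saturation at 30 °C; 1 = growth at the plate median or of vehicle wells; lower values mean less growth of the strain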
Conditions: S. cerevisiae deletion strains, growth OD

Measured: normalized growth

Cc1ccc(/C=C2\CCc3ccccc3C2=O)o1
active: locus YAL013W, strain DEP1, stronger effect = lower value 0.451 | locus YBR229C, strain ROT2, stronger effect = lower value 0.43 | locus YDL101C, strain DUN1, stronger effect = lower value 0.472 | locus YDL134C, strain PPH21, stronger effect = lower value 0.381 | locus YDR150W, strain NUM1, stronger effect = lower value 0.563 | locus YEL061C, strain CIN8, stronger effect = lower value 0.531 | locus YGR078C, strain PAC10, stronger effect = lower value 0.794 | locus YHR030C, strain SLT2, stronger effect = lower value 0.126 | locus YHR087W, strain rtc3, stronger effect = lower value 0.528 | locus YJR043C, strain POL32, stronger effect = lower value 0.421 | locus YJR075W, strain HOC1, stronger effect = lower value 0.676 | locus YLR039C, strain RIC1, stronger effect = lower value 0.275 | locus YLR058C, strain SHM2 (second series), stronger effect = lower value 0.934 | locus YLR085C, strain ARP6, stronger effect = lower value 0.208 | locus YLR262C, strain YPT6, stronger effect = lower value 0.354 | locus YML094W, strain GIM5, stronger effect = lower value 0.347 | locus YMR219W, strain ESC1, stronger effect = lower value 0.765 | locus YMR263W, strain SAP30, stronger effect = lower value 0.464 | locus YNL153C, strain GIM3, stronger effect = lower value 0.459 | locus YNL298W, strain CLA4 (second series), stronger effect = lower value 0.315 | locus YNL322C, strain KRE1, stronger effect = lower value 0.755 | locus YNR030W, strain Alg12, stronger effect = lower value 0.205 | locus YPL055C, strain LGE1, stronger effect = lower value 0.263 | locus YPL241C, strain CIN2, stronger effect = lower value 0.224 | locus YPR135W, strain CTF4, stronger effect = lower value 0.264
